Assay results as given in PubChem BioAssay (EPA / NIEHS).
Active and inactive are the calls of the source. How the source made its calls: active means hit-call score of the fitted dose curve at least 0.9, where 1 is the maximum; inactive means score below 0.9.

These compounds were tested on Thyroid Hormone Responsive (THRSP), THRSP (gene 7069) (assay: LTEA_HepaRG_THRSP: Life Technologies and Expression Analysis (LTEA) Assay for Thyroid Hormone Responsive (THRSP) using HepaRG (AID 2283536)). Details: mRNA level, 48 h; actives raise or lower the signal.
Method: LTEA_HepaRG is a cell based, multiplexed-readout assay that uses HepaRG, a human liver cell line, with measurements taken at 48 hours after chemical dosing on a 96-well plate.LTEA_HepaRG_THRSP is one of 102 assay component(s) measured in the LTEA HepaRG cell culture assay. It is a marker of NR mediated metabolism.Data from the assay component LTEA_HepaRG_THRSP was analyzed into 1 endpoint. This assay endpoint, LTEA_HepaRG_THRSP, was analyzed with bidirectional fitting relative to DMSO as the negative control and baseline of activity. Using a type of inducible reporter, measures of mRNA induction for gain or loss-of-signal activity can be used to understand regulation of transcription factor activity. To generalize the intended target to other relatable targets, this assay endpoint is annotated to the growth factor intended target family, where the subfamily is NR mediated metabolism.
A total of 1060 chemcials from the ToxCast library were tested in eight-point concentration-response experiments. Cell culture and cytotoxicity assays were conducted at Thermo Fisher Scientific's Custom Services facility (Madison, WI). A single lot of human HepaRG cells (Thermo Fisher Scientific, Frederick, MD) was used for the cell culture experiments. 96-well format collagen type I coated plates of human HepaRG cells were prepared using established methods. Briefly, cryopreserved HepaRG cells were thawed, plated at a density of approximately 100,000 cells/well in HepaRG Thaw, Plate, and General Purpose media (HPRG770, Thermo Fisher Scientific), and incubated for 48 hours. 0.5% DMSO was selected as vehicle control to balance the requisite need of DMSO in HepaRG cultures to maintain differentiation (for example, baseline metabolism, proportions of hepatocytes vs. cholangiocytes), while enabling further hepatic receptor pathway activation (for example, PXR and CAR) in response to chemical exposure. 48 hours after plating, the culture medium was replaced with HepaRG Serum-Free Incudtion Media. Cells were exposed to each test chemical in duplicate and maintained in CO2 incubators for another 48 hours. Chemical plates were thawed to room temperature and 200x concentrations of treatment groups were prepared. 8-point conentration-reponse curves were made with the highest exposure at 100 uM, followed by half-log dilutions, all in 0.5% DMSO. Each test plate contained variouse controls, induction positive controls (1mM phenobarbital), cytotoxicity positive controls ([…] aflatoxin B1), vehicle controls (0.5% DMSO), and total lysis controls (0.5% DMSO). Cell morphology images were taken using an Essen IncuCyte FLR automated microscope, with six 96-well plates imaged in about 24 minutes. Images were captured and exported and JPEG files. Spent culture media was transfered to black-well plates for the LDH assay, and remaining media was sorted at -80 C for later use. Cells were treated with RLT buffer and frozen until shipped for gene expression analysis. Total RNA was isolated from the cell suspension in 75 uL of Buffer RLT (Qiagen, Germantown, MD 20874) by Quintiles/Expression Analysis (Durham, NC) using a custom isolation procedure. Total RNA from each plate well was transferred to a preamplification plate. Fluidigm's 96.96 Dynamic ArrayTM (Fluidigm, Amsterdam, the Netherlands) technology was used for gene expression analyses by quantitative reverse transcription polymerase chain reaction (qRT-PCR, performed by Quintiles/Expression Analysis, Durham, NC)89. Standard TaqManTM Assays (Applied Biosystems/ThermoFisher Scientific, Foster City, CA) were used to assess the expression of 93 genes selected based on their selectivity and sensitivity to important hepatic receptors known to be modulated by environmental chemicals; importance in human hepatocyte functionality; and hepatotoxicity. […]

SMILES	AC50	outcome
N=C(N)c1ccc(OCCCCCOc2ccc(C(=N)N)cc2)cc1	8.04 µM (active)	
Cc1[nH]nc2c1N=C(c1ccccc1Cl)c1cc([N+](=O)[O-])ccc1N2	8.84 µM (active)	
CCCCC(CC)C(=O)O (stereo unspecified)		inactive
CCC(C)c1ccccc1O (stereo unspecified)		inactive
CCCCCCCCCCCCCCC		inactive
CCCCC=O		inactive
OCC(CO)(CBr)CBr		inactive
CN(Cc1cnc2nc(N)nc(N)c2n1)c1ccc(C(=O)N[C@@H](CCC(=O)O)C(=O)O)cc1	0.167 µM (active)	
CCCCc1oc2ccccc2c1C(=O)c1cc(I)c(OCCN(CC)CC)c(I)c1	68.7 µM (active)	
O=C(c1ccccc1)c1ccccc1		inactive
O=C1NS(=O)(=O)c2ccccc21		inactive
CC(=O)Nc1ccc(O)cc1		inactive
CS(=O)(=O)c1ccc([C@@H](CC2CCCC2)C(=O)Nc2cnccn2)cc1Cl	63.5 µM (active)	
O=C(CCCN1CCC(O)(c2ccc(Cl)cc2)CC1)c1ccc(F)cc1		inactive
CN(C)CCOC(c1ccccc1)c1ccccc1	58.4 µM (active)	
CCCCCCCCCCCCOS(=O)(=O)O	80.5 µM (active)	
